Screening data from PubChem BioAssay.
The list is not random: actives were taken first. Their share in the collection is about 4.8%.
DAX1 inh-1 – DAX1 (NR0B1) inhibitors on StAR promoter, primary screen, cell-based, luminescence, SF-1 (NR5A1), full-length DAX-1; HEK293T StAR-luciferase reporter, SF-1/DAX-1 repression relief; inhibition, % at 6.8 µM; actives 1.1% (n = 370,000);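 active means inhibition above the mean over all tested compounds plus 3 SD, cut at about 3.6% in these data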;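 further: 0% = DAX-1 cells with DMSO and 100% = cells lacking DAX-1 with DMSO; higher inhibition means more luminescence from relief of DAX-1 repression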
DAX1 inh-2 – DAX1 (NR0B1) inhibitors, primary screen, cell-based, HEK293, Gal4-DAX1, luciferase luminescence; Nuclear receptor subfamily 0 group B member 1 (Homo sapiens), P51843; inhibition, % at 6.75 µM; AID 504766, 2011; actives 0.99% (n = 340,000); HEK293 Gal4-DAX1 luciferase reporter;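 active means inhibition above the mean over all tested compounds plus 3 SD, cut at about 4.2% in these data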;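 further: 0% = DAX1-transfected cells with DMSO and 100% = empty-vector control cells with DMSO; inhibition shows as a rise in luminescence from relieved DAX1 repression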
Target sequence (P51843 207-470 limits assumed): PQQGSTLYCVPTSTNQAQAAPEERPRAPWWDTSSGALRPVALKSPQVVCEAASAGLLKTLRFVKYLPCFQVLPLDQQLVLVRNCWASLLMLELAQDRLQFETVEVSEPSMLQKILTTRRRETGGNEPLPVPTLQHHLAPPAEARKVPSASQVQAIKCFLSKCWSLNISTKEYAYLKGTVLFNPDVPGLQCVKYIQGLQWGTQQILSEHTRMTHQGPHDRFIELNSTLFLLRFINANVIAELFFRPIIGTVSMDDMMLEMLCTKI
SMARCA2 activ – SMARCA2 (BRM) function activators, primary screen, cell-based, luminescence, high throughput; MG213 cells, MMTV-luciferase reporter, dexamethasone, overnight; activation, % at 9.1 µM; actives 1% (n = 370,000); in the data active means activation above about 7.8%;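 further: 0% = vehicle wells and 100% = reference activator wells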
hgDAF-12 ag – H. glycines DAF-12 receptor agonists, primary screen, cell-based, luminescence, HEK293, GAL4 fusion, UAS-luciferase. Nuclear hormone receptor DAF-12 (Heterodera glycines), GAL4 fusion. HEK293 GAL4-hgDAF12 UAS-luciferase reporter, agonist luminescence; normalized to butyrate control. activation, % at 6.8 µM. actives 1.8% (n = 370,000). AID 687014, 2013;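 active means activation above a cutoff set at the mean of all screened compounds plus 3 SD, cut at about 10% in these data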;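 further: 0% = DMSO wells and 100% = sodium butyrate wells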
ssDAF12 agonist – S. stercoralis DAF-12 nuclear receptor activators, primary screen, cell-based, luminescence, HEK293, GRIP1 co-expression, lit1-tk-luc; Nuclear hormone receptor DAF-12 (Strongyloides stercoralis); HEK293 ssDAF-12/GRIP1 lit1-tk-luc reporter; % of 3 µM dafachronic acid response; activation, % at 6.8 µM; actives 1% (n = 370,000); AID 652126, 2013;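 active means activation above the mean over all tested compounds plus 3 SD, cut at about 0.9% in these data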;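 further: 0% = DMSO-only wells and 100% = 3 µM delta7-dafachronic acid wells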
hcDAF12 agonist – H. contortus DAF-12 nuclear receptor activators, primary screen, cell-based, luminescence, HEK293, lit1-tk-luc reporter; activation, % at 6.8 µM; actives 1.4% (n = 370,000); HEK293 hcDAF-12 lit1-tk-luc reporter; 0% DMSO, 100% Δ7-dafachronic acid;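 active means activation above the mean of all tested compounds plus 3 SD, cut at about 5.5% in these data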;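 further: 100% = response to 3 µM Δ7-dafachronic acid high control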
LXR ag – LXR agonists, Gal4 luciferase reporter, confirmation, counter-screen for hcDAF-12 agonist project, cell-based, luminescence, HEK293, H. contortus campaign | 3,400 tested, under 10 active | shares compounds with hcDAF12 agonist | AID 743027, 2013 | HEK293 Gal4-LXR tk-luc reporter, 24 h; normalized: DMSO 0%, positive control 100% | activation, % at 6.8 µM;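 active means mean percent activation of the reporter above a cutoff set as the average over tested compounds plus their standard deviation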
hcDAF12 ag – H. contortus DAF-12 receptor agonists, confirmation, cell-based, luminescence, HEK293, lit1-tk-luc, triplicate | shares compounds with hcDAF12 agonist | HEK293 hcDAF-12 lit1-tk-luc reporter; % of Δ7-dafachronic acid response | activation, % at 6.8 µM | actives 61% (n = 3,400) | AID 743032, 2013;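 active means mean activation across triplicate tests above the threshold derived from the earlier primary screen, cut at about 5.5% in these data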;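 further: 0% = DMSO only wells and 100% = 3 µM Δ7-dafachronic acid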
An asterisk follows results filed as active; x = no result given.

SMILES | DAX1 inh-1 | DAX1 inh-2 | SMARCA2 activ | hgDAF-12 ag | ssDAF12 agonist | hcDAF12 agonist | LXR ag | hcDAF12 ag
CC1=NN(c2ccccc2)C(=O)C1N=Nc1ccccc1 (stereo not given) | 1 | 2 | 3 | 8 | 0 | 8.0* | 1 | 11*
CC(=O)c1sc(Nc2ccccc2)nc1C | 0 | x | -2 | 4 | -1 | 2 | x | x
CCC(C)NC(=O)C1c2ccccc2C(=O)N1Cc1ccccc1OC (stereo not given) | 0 | 0 | -3 | -2 | -1 | -1 | x | x
O=C(CSc1nnc(Cn2c(=O)sc3ccccc32)n1CCc1ccccc1)N1CCCC1 | 1 | 1 | 1 | -3 | -2 | 1 | x | x
COC(=O)[C@H](CC(C)C)N(Cc1cn(Cc2ccccc2)nn1)S(=O)(=O)c1ccccc1Br | -1 | x | -4 | 1 | -2 | -2 | x | x
S=C(N/N=C/c1ccc(Cl)cc1)N1CCOCC1 | 2 | 1 | 5 | 13* | 0 | 7.2* | 0 | 1
COCCc1nnc(NC(=O)C(C)C)s1 | 0 | 1 | -1 | 2 | -1 | -1 | x | x
Cc1[nH]c2ccccc2c1/C=N/Nc1cccc(C(=O)O)c1 | 1 | -3 | 5 | 13* | 0.9* | 11* | 1 | 13*
Cc1ccc(-c2nc3cc(N)ccc3o2)cc1 | 3.6* | -1 | -1 | 13* | 1 | 9.8* | 2 | 9.2*
COc1cc(N/N=C/c2ccccc2O)ncn1 | -1 | 3 | 1 | 7 | 0 | 2 | x | x
C/C(=N\NC(=O)c1nn(C)cc1Br)c1cccc(NC(=O)C(C)(C)C)c1 | 1 | 4 | 3 | 8 | 0 | 0 | x | x
O=C(Nc1ccccc1Cl)C(=O)c1cn(CC(=O)N2CCOCC2)c2ccccc12 | 1 | 2 | 1 | 7 | 0 | 7.6* | 1 | 8.6*
CCCCn1c(=N)n(CC(=O)O)c2ccccc21 | 0 | 1 | -2 | 0 | -2 | 2 | x | x
Cc1ccc(NC(=S)NNC(=O)c2c(Cl)c(C)nn2C)cc1 | -1 | -2 | -4 | -1 | -1 | 0 | x | x
COc1ccc2nc3oc(C(=O)N4CCC(C(N)=O)CC4)cc3cc2c1 | 0 | 1 | 7 | 1 | -1 | -2 | x | x
Cc1cc(Nc2ccc(C(C)C)cc2)n2ncnc2n1 | -1 | -1 | 4 | -1 | -1 | 1 | x | x
CN(C)c1cccc(/C=C(\C#N)c2ccccc2)c1 | -1 | 0 | 4 | 19* | 1.2* | 7.1* | 2 | 9.0*
COc1cccc2c1C(=O)c1c(O)c3c(c(O)c1C2=O)C[C@@](O)(C(=O)CO)C[C@@H]3O[C@H]1C[C@H](N)[C@@H](O)[C@H](C)O1 | x | -2 | x | x | x | x | x | x
COc1ccc(N2CCN(CCCNC(=O)c3ccc(CS(=O)(=O)c4ccc(Cl)cc4)o3)CC2)cc1 | -1 | -1 | 0 | -2 | -2 | -1 | x | x
COc1ccc(Nc2cccc3ccccc23)cc1 | 1 | 0 | 4 | 5 | 1.3* | 6.9* | 1 | 6.5*
Cn1c(Cl)c(C(=O)Nc2ccc(Cl)cc2)c2ccccc21 | 0 | 3 | 0 | 8 | 1 | 6.8* | 0 | 5.9*
COC(=O)[C@]12C[C@H](CC(=O)NCc3cccs3)C(=O)N(CCC3=CCCCC3)C1=C[C@H](C(C)C)O[C@@H]2C1CC1 | -1 | x | -6 | 3 | -2 | 1 | x | x
Cc1csc(N/N=C/c2ccccc2F)n1 | 1 | 3 | 4 | 10 | 1 | 7.2* | 1 | 10*
OCCCNc1ncnc2c1cnn2-c1ccc(Cl)cc1 | 2 | 0 | 7 | 9 | 0 | 7.4* | 1 | 4
C[C@@H]1CN([C@@H](C)CO)S(=O)(=O)c2ccc(Br)cc2O[C@H]1CN(C)C(=O)CN(C)C | 1 | 1 | -3 | 0 | -1 | -1 | x | x
SMILES | DAX1 inh-1 | DAX1 inh-2 | SMARCA2 activ | hgDAF-12 ag | ssDAF12 agonist | hcDAF12 agonist | LXR ag | hcDAF12 ag
COc1ccc(NC(=O)c2ccc(Cl)c(S(=O)(=O)N3CC(C)OC(C)C3)c2)cn1 (stereo not given) | -1 | -1 | -3 | -1 | -2 | 0 | x | x
O=C(CSCC(=O)N1CCCCC1)Nc1nc(-c2cccs2)cs1 | 0 | 1 | -2 | 6 | 0 | 9.1* | 0 | 6.0*
CCOc1ncccc1C(=O)N1CCN(C(c2ccccc2)c2ccccc2)CC1 | -1 | -1 | 0 | -1 | -1 | -2 | x | x
CCCCOc1ccc(C(=O)N2CCC(C)CC2)cc1 | -1 | -1 | -2 | 1 | -1 | -1 | x | x
O=C(O)c1ccc(-c2noc(-c3ccccc3Cl)n2)cc1 | 3 | -2 | 5 | 9 | 1 | 8.2* | 1 | 9.9*
COc1cccc2c1C(=O)c1c(O)c3c(c(O)c1C2=O)C[C@@](O)(C(=O)CO)C[C@@H]3OC1CC(N)C(O)C(C)O1 (stereo not given in full) | -6 | -2 | -11 | -4 | 7.3* | 11* | 2 | 5
Cc1nnc(-n2cccc2)s1 | 1 | x | -1 | -2 | 0 | 7.2* | 0 | 3
Cc1ccccc1N1CCN(Cc2c[nH]c3ccccc23)CC1 | 0 | 0 | -3 | 1 | 0 | 6.6* | 0 | 4
COC(=O)c1ccc(Cl)c(-c2ccc(/C=N/NC(=O)Nc3ccccc3)o2)c1 | 0 | 0 | 0 | 1 | -1 | -1 | x | x
Cc1cc(Cl)ccc1OCC(=O)NCCOC(=O)Nc1sc(=S)n(C)c1C | 0 | -1 | 0 | 1 | 0 | 6.9* | 0 | -1
COc1ccc(N=Nc2ccc3ccccc3c2)c(O)c1 | 1 | 4 | 0 | 5 | 0 | 8.1* | 2 | 12*
COc1cccc2c1SCc1ccccc1C2CC(N)=O (stereo not given) | 1 | 1 | -6 | 0 | 0 | 6.8* | 0 | 3
Cc1cc(NC(=O)c2cc(CC(C)C)on2)no1 | 1 | 0 | 3 | 7 | 0 | 2 | x | x
